Inconclusive results are not listed. The list shows a part of the results. Active and inactive are the calls of the source.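 Rule for the calls, unless noted: active = GFP response above 150% of the DMSO level; inconclusive = fewer than 70 events counted for a yeast strain; inactive = the rest.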

Experiment [1] can be described thus: interference with biotin-avidin bead interaction – biochemical, flow cytometry, bead-based, counter-screen for RGS protein interaction modulators (AID 1783;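 active = inhibition above 50%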;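 note: median green fluorescence of gated singlet beads compared with DMSO control wells; 0% = DMSO wells and 100% = complete loss of bead fluorescence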). As to conditions: streptavidin beads, fluorescein-biotin binding; at 10 µM, stronger effect = higher value.
The target in experiment [2] is Guanine nucleotide-binding protein G(o) subunit alpha (Homo sapiens) (UniProt P09471). Put plainly: retest of RGS8-Galphao interaction hits – biochemical, multiplexed bead flow cytometry, single concentration, confirmation (AID 1836; in the data active = binding response below about 72% or above about 130%; inactive = in between;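 note: Galphao activated as GDP AlF4 complex before binding bead RGS8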). Particulars: bead-based flow cytometry RGS8-Galphao binding, fluorescence; at 10 µM; actives lie on both sides. (In general: A flow cytometer gives signals particle by particle.)
Chain of Guanine nucleotide-binding protein G(o) subunit alpha (Homo sapiens) (P09471 whole entry, looked up): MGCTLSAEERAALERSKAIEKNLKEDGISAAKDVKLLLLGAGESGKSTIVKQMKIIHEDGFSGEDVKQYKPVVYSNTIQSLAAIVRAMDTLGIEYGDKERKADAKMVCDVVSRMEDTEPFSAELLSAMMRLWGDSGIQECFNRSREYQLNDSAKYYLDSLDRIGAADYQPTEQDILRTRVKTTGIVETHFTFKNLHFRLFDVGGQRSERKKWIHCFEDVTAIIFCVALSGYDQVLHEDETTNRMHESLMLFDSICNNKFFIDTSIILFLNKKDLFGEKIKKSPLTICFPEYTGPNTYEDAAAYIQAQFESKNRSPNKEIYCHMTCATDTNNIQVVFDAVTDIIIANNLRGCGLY

The target is the same in experiment [3]. Nature of the experiment: retest of RGS7-Galphao interaction hits – biochemical, multiplexed bead flow cytometry, single concentration, confirmation (AID 1837; in the data active = response below about 75% or above about 130%; inactive = in between;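 note: fluorescent Galphao activated with GDP and aluminum fluoride binding bead-coupled RGS7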). As to conditions: bead-based flow cytometry RGS7-Galphao binding; at 10 µM; actives lie on both sides.
Experiment [4] deals with Regulator of G-protein signaling 16 (Homo sapiens) + Guanine nucleotide-binding protein G(o) subunit alpha (Homo sapiens) (UniProt O15492+P09471). Nature of the experiment: RGS16 and Galphao interaction regulators – biochemical, single concentration, multiplexed bead flow cytometry, confirmation (AID 1838; in the data active = response below about 74% or above about 130%; inactive = in between;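 note: Galphao activated as the GDP aluminium fluoride complex binding bead-coupled RGS16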). As to conditions: bead-based flow cytometry, at 10 µM, actives lie on both sides.
Chain of Regulator of G-protein signaling 16 (Homo sapiens) + Guanine nucleotide-binding protein G(o) subunit alpha (Homo sapiens) (O15492 whole entry, looked up): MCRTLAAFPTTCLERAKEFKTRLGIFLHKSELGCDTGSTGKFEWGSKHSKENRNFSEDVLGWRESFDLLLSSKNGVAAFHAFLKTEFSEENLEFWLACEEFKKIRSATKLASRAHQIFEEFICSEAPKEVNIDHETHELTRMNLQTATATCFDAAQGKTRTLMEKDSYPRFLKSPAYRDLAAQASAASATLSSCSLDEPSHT
Chain of Regulator of G-protein signaling 16 (Homo sapiens) + Guanine nucleotide-binding protein G(o) subunit alpha (Homo sapiens) (P09471 whole entry, looked up): as the sequence (P09471 whole entry, looked up) above

Experiment [5] addresses Guanine nucleotide-binding protein G(o) subunit alpha (Homo sapiens) (UniProt P09471). Nature of the experiment: RGS4 and Galphao interaction regulators – biochemical, single concentration, multiplexed bead flow cytometry, confirmation (AID 1840; in the data active = binding response below about 74% or above about 130%; inactive = in between). As to conditions: at 10 µM, actives lie on both sides.
The target in experiment [6] is Guanine nucleotide-binding protein G(o) subunit alpha (Homo sapiens) + Regulator of G-protein signaling 19 (Homo sapiens) (UniProt P09471+P49795). Put plainly: RGS19 interaction with Gαo, hit retest – biochemical, single point, multiplexed bead flow cytometry, confirmation (AID 1841; in the data active = response below about 50% or above about 160%; inactive = in between;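 note: 100% = no compound control and 0% = blank background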). As to conditions: bead-based flow cytometry RGS19-Galphao binding; at 10 µM; actives lie on both sides.
Chain of Guanine nucleotide-binding protein G(o) subunit alpha (Homo sapiens) + Regulator of G-protein signaling 19 (Homo sapiens) (P09471 whole entry, looked up): as above
Chain of Guanine nucleotide-binding protein G(o) subunit alpha (Homo sapiens) + Regulator of G-protein signaling 19 (Homo sapiens) (P49795 whole entry, looked up): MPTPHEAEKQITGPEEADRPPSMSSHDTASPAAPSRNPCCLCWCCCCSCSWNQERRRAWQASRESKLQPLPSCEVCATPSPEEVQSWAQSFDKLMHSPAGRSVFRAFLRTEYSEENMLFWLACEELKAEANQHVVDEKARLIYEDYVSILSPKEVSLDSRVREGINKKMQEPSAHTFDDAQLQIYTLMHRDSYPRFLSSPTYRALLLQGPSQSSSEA

Experiment [7] is described as follows: rapamycin-like changes in RPL19A-GFP expression – cell-based, S. cerevisiae, multiplex flow cytometry, primary screen (AID 1862; in the data active = percent of DMSO control GFP below about 86%;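 note: lower values mimic rapamycin by blocking the RPL19A rise seen in DMSO cells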). Particulars: S. cerevisiae RPL19A-GFP strain, flow cytometry fluorescence, 3 h; at 10 µM; stronger effect = lower value.
Experiment [8] in a line: TOR pathway GLN3 branch reporter MEP2-GFP changes – S. cerevisiae, multiplex flow cytometry, primary screen (AID 1867;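 active = GFP response, as percent of the DMSO control, above the screen-wide mean plus 3 SD, about 139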;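 note: median GFP channel fluorescence of barcode-gated MEP2-GFP cells measured by flow cytometry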). Particulars: S. cerevisiae MEP2-GFP strain, 3 h, at 10 µM, stronger effect = higher value, 100% means same as DMSO wells.
A short description of experiment [9]: TOR pathway RTG branch CIT2 reporter changes – S. cerevisiae, GFP fusion, multiplex flow cytometry, primary screen (AID 1870;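 active = percent response above a set limit, the screen-wide mean plus 3 SD, cut at about 130% in these data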;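 note: barcoded CIT2-GFP strain pooled with four other GFP strains with rapamycin as positive control; median GFP fluorescence per well over plate mean of DMSO wells so 100% = DMSO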). Particulars: S. cerevisiae CIT2-GFP expression, 3 h, at 10 µM, stronger effect = higher value.
Experiment [10] can be described thus: TOR pathway LAP4-GFP level changes – S. cerevisiae, multiplex flow cytometry, primary screen (AID 1873;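 active = GFP signal, as percent of the solvent control, above the screen mean plus 3 SD, about 149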). Particulars: S. cerevisiae LAP4-GFP expression, 3 h, at 10 µM, stronger effect = higher value.
The nature of experiment [11]: yeast AGP1-GFP level changes, GLN3 branch – cell-based, multiplex flow cytometry, S. cerevisiae, primary screen (AID 1887;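 active = GFP signal above the screen-wide mean plus 3 SD, that is over about 124.5% of the solvent control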;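 note: AGP1-GFP fusion strain of S. cerevisiae within a five-strain barcoded multiplex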). Particulars: 3 h, at 10 µM, stronger effect = higher value.
A short description of experiment [12]: hit retest on RPL19A-GFP reporter strain – cell-based, S. cerevisiae, flow cytometry, cherry picks, mother/daughter gates, confirmation (AID 2270;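 active = GFP response below 50% of the DMSO control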). Particulars: 3 h, at 10 µM, stronger effect = lower value, 100 = same GFP as DMSO wells.
Experiment [13] in a line: yeast TOR pathway reporter LAP4-GFP change – cell-based, cherry picks, flow cytometry, mother/daughter gates, confirmation (AID 2271;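 active = GFP response above 150% of the DMSO control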;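 note: ratio of sample to DMSO plate mean so 100% equals DMSO level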). As to conditions: S. cerevisiae LAP4-GFP strain, 3 h, at 10 µM, stronger effect = higher value, 100 means same as DMSO control.
Experiment [14] in a line: TOR pathway reporter MEP2-GFP, retest of hits – S. cerevisiae, flow cytometry GFP, cherry picks, confirmation (AID 2272;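 active = GFP response above 150% of the DMSO control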;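 note: ratio of well signal to plate DMSO mean so 100% equals DMSO level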). As to conditions: S. cerevisiae MEP2-GFP strain, 3 h, at 10 µM, stronger effect = higher value.
Experiment [15] in a line: TOR pathway CIT2 reporter hit retest – S. cerevisiae, GFP fusion, cherry picks, mother/daughter gates, confirmation (AID 2274). Particulars: S. cerevisiae CIT2-GFP strain, flow cytometry, 3 h, at 10 µM, stronger effect = higher value.
Experiment [16] can be described thus: reduced mouse 2C T cell binding to pMHC/ICAM-1 vesicles – MLPCN validation set, flow cytometry, LFA-1/ICAM-1 modulator project, pilot screen (AID 2523;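 active = response below a set limit, under 55% cells CD8-positive and vesicle-bound, and CD8 cells' 90th-percentile brightness under 279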;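 for vesicle binding response: mean PE anti-B7-1 fluorescence of CD8+ cells relative to row control; 100% = QL9-loaded vesicles with DMSO vehicle in the same plate row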). As to conditions: 2C mouse CD8+ T cells, at 7 µM, stronger effect = lower value; double positive events: measured here: CD8+/vesicle+ event percentage.
The mark [17] stands for this setting: measured here: daughter cell gate.
[18] abbreviates: measured here: mother cell gate.
[19] abbreviates: measured here: daughter cell gate response.
Setting [20] is: measured here: mother cell gate response.

By inhibition is commonly meant the drop in the measured response relative to a control, in per cent. As for `COc1ccc(CCNC(=O)c2cc3sccc3n2C)cc1OC`, the inhibition in experiment [1] is 0.7% (inactive). The binding response (% of control) in [2] is 103% (inactive); in experiment [5], 102% (inactive). For the same compound, the response (percent of control binding) is 106% (inactive) in experiment [3] and 114% (inactive) in experiment [6]. The response (% of control binding) in [4] was 103% (inactive).

For `Cc1c(Br)cc(C(=O)N2CCCCCC2)c(C)c1C`, in experiment [1], the inhibition was -0.3% (inactive). The binding response (% of control) in experiment [2] and in experiment [5] was 102% (inactive) in each case. The response (percent of control binding) in experiment [3] is 102% (inactive); in experiment [6] it was 104% (inactive). In addition, in [4], the response (% of control binding) is 102% (inactive).

On to `C[C@]12C[C@H](O)[C@H]3[C@@H](CCC4=CC(=O)CC[C@@]43C)[C@@H]1CC[C@@H]2C(=O)CO`, for which, in experiment [7], the percent of DMSO control GFP was 96.3% (inactive). The GFP response vs DMSO in experiment [8] is 110% (inactive); in experiment [10], 78.1% (inactive); in experiment [12], 98.2% (inactive); in experiment [12] (setting [17]) it was 98.9%; in experiment [12] (setting [18]), 98.7%; in experiment [14], 98.3% (inactive). Further, in [9], the percent response of DMSO control is 112% (inactive). The GFP response, % of DMSO in experiment [11] was 101% (inactive); in [15], 105% (inactive); in experiment [15] (setting [17]), 105%; in experiment [15] (setting [18]), 106%. Besides, the GFP response relative to DMSO in [13] was 94.1% (inactive); in experiment [13] (setting [19]) it was 94.4%; in experiment [13] (setting [20]), 94%. The double positive events in experiment [16] was found to be 70.2%. In addition, the vesicle binding response in experiment [16] is 222% (inactive).

`Cc1ccc(OCCCCn2ccnc2C)c(C)c1`: the percent of DMSO control GFP in experiment [7] was 97.3% (inactive). The GFP response vs DMSO in experiment [8] is 99.6% (inactive); in experiment [10] it was 103% (inactive); in experiment [12], 99.6% (inactive); in experiment [12] (setting [17]), 99.4%; in experiment [12] (setting [18]), 101%; in experiment [14] it was 112% (inactive). Besides, the percent response of DMSO control in [9] was 95.7% (inactive). Also, the GFP response, % of DMSO is 110% (inactive) in [11], 98.4% (inactive) in experiment [15], 100% in experiment [15] (setting [17]) and 97.7% in [15] (setting [18]). The GFP response relative to DMSO is 99.8% (inactive) in experiment [13], 99.7% in experiment [13] (setting [19]) and 100% in [13] (setting [20]). In experiment [16], this compound registered a double positive events of 59.6%. The vesicle binding response in experiment [16] was 179% (inactive).

Consider `O=c1cc(-c2ccccc2)oc2cc(OCc3ccccc3)cc(O)c12`, for which the percent of DMSO control GFP in experiment [7] was 91.7% (inactive). For the same compound, the GFP response vs DMSO was 140% (active) in [8]; 84.2% (inactive) in experiment [10]; 98.2% (inactive) in [12]; 98.6% in experiment [12] (setting [17]); 98.7% in experiment [12] (setting [18]); 100% (inactive) in experiment [14]. For the same compound, the percent response of DMSO control in experiment [9] is 108% (inactive). Besides, the GFP response, % of DMSO in [11] is 85.9% (inactive); in experiment [15] it was 104% (inactive); in experiment [15] (setting [17]), 105%; in experiment [15] (setting [18]) it was 103%. The GFP response relative to DMSO was 99.2% (inactive) in experiment [13], 97.6% in [13] (setting [19]) and 99.3% in [13] (setting [20]). The same compound returned a double positive events in experiment [16] of 62.5%. Also, the vesicle binding response in [16] is 139% (inactive).

For `CC(=O)Nc1ccc(S(=O)(=O)c2ccc(N)cc2)cc1`, in experiment [7], the percent of DMSO control GFP was 97.9% (inactive). Besides, the GFP response vs DMSO in experiment [8] was 126% (inactive); in experiment [10] it was 77.6% (inactive); in experiment [12], 103% (inactive); in experiment [12] (setting [17]) it was 101%; in experiment [12] (setting [18]), 104%; in experiment [14] it was 102% (inactive). For the same compound, the percent response of DMSO control in experiment [9] was 136% (active). Besides, the GFP response, % of DMSO was 85.4% (inactive) in experiment [11], 102% (inactive) in experiment [15], 101% in [15] (setting [17]) and 102% in experiment [15] (setting [18]). Also, the GFP response relative to DMSO was 105% (inactive) in experiment [13], 103% in experiment [13] (setting [19]) and 106% in experiment [13] (setting [20]). The compound also showed a double positive events in experiment [16] of 62.6%. In experiment [16], the vesicle binding response was 203% (inactive).

Source of the values: PubChem BioAssay.
